Data taken from PubChem BioAssay.
Records with an inconclusive call do not appear. Active and inactive are the calls of the source. Unless noted, no rule for the calls is given here.

Assays:
[1] = yeast TOR pathway RPL19A-GFP modulators, primary screen, cell-based, S. cerevisiae, multiplex flow cytometry (AID 1862; in the data active = percent of DMSO control GFP below about 86%;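 also: lower values mimic rapamycin by blocking the RPL19A rise seen in DMSO cells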); details: S. cerevisiae RPL19A-GFP strain, flow cytometry fluorescence, 3 h; at 10 µM; stronger effect = lower value
[2] = modulators of MEP2-GFP levels in yeast, primary screen, S. cerevisiae, multiplex flow cytometry (AID 1867;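 active = GFP response, as percent of the DMSO control, above the screen-wide mean plus 3 SD, about 139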;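 also: median GFP channel fluorescence of barcode-gated MEP2-GFP cells measured by flow cytometry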); details: S. cerevisiae MEP2-GFP strain, 3 h, at 10 µM, stronger effect = higher value
[3] = modulators of CIT2-GFP expression in yeast, primary screen, S. cerevisiae, GFP fusion, multiplex flow cytometry (AID 1870;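 active = percent response above a set limit, the screen-wide mean plus 3 SD, cut at about 130% in these data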;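 also: barcoded CIT2-GFP strain pooled with four other GFP strains with rapamycin as positive control; median GFP fluorescence per well over plate mean of DMSO wells so 100% = DMSO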); details: 3 h, at 10 µM, stronger effect = higher value
[4] = modulators of LAP4-GFP expression in yeast, primary screen, S. cerevisiae, multiplex flow cytometry (AID 1873;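 active = GFP signal, as percent of the solvent control, above the screen mean plus 3 SD, about 149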); details: 3 h, at 10 µM, stronger effect = higher value
[5] = modulators of AGP1-GFP expression in yeast TOR pathway, primary screen, cell-based, multiplex flow cytometry, S. cerevisiae (AID 1887;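 active = GFP signal above the screen-wide mean plus 3 SD, that is over about 124.5% of the solvent control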;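 also: AGP1-GFP fusion strain of S. cerevisiae within a five-strain barcoded multiplex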); details: 3 h, at 10 µM, stronger effect = higher value
[6] = inhibitors of CD8+ T cell-vesicle binding, pilot screen, LFA-1/ICAM-1 modulator project, MLPCN validation set, flow cytometry (AID 2523;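 active = response below a set limit, under 55% cells CD8-positive and vesicle-bound, and CD8 cells' 90th-percentile brightness under 279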;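 as to vesicle binding response: mean PE anti-B7-1 fluorescence of CD8+ cells relative to row control; 100% = QL9-loaded vesicles with DMSO vehicle in the same plate row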); details: 2C mouse CD8+ T cells, at 7 µM, stronger effect = lower value; double positive events: measured here: CD8+/vesicle+ event percentage
[7] = target: Integrin beta-1 (Homo sapiens) + Integrin alpha-4 (Homo sapiens) (UniProt P13612+P05556); experiment: inhibition of HUTS-21 binding to VLA-4, pilot screen, VLA-4 allosteric modulator project, U937 cells, HUTS-21 mAb, flow cytometry, validation set (AID 2674;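 active = inhibition above 50%, about 3 SD of the validation set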;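 also: antibody binding induced by the VLA-4 ligand LDV present at three times its Kd; 0% = LDV ligand with antibody and no compound and 100% = antibody without LDV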); details: HUTS-21 LIBS mAb binding, at 6.7 µM, stronger effect = higher value
[8] = superoxide lowering in aged yeast cells, pilot screen, validation compound set (AID 2706;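 active = superoxide response below 65% of plate, a cut near 3 SD across the whole screen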;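 also: yeast exposed to compound for one week at 30 degrees C before staining; 100% = mean of all compound wells on the same plate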); details: S. cerevisiae aging, superoxide DHE fluorescence; at 10 µM; stronger effect = lower value
[9] = target: Beta-adrenergic receptor kinase 1 (Homo sapiens) (UniProt P25098); experiment: GRK2 binders displacing RNA aptamer, biochemical, validation, human GRK2, bead flow cytometry (AID 488806;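 active = aptamer binding inhibition above 30%, about 3 SD of noise from non-fluorescent compounds; inactive = inhibition at or below 30%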); details: bead-bound GRK2, FAM-aptamer displacement, at 10 µM, stronger effect = higher value
[10] = target: Beta-2 adrenergic receptor (Homo sapiens) (UniProt P07550); experiment: beta2AR agonists driving receptor internalization, pilot screen, cell-based, FAP fluorogen, flow cytometry, validation set (AID 504459;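 active = percent response above 42, roughly 3 SD of non-fluorescent test compounds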;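 also: agonist-driven loss of surface beta2AR via internalization measured by FAP dye flow cytometry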); details: Am2.2-beta2AR cells, FAP surface receptor flow cytometry; at 10 µM; stronger effect = higher value
[11] = target: AP-2 complex subunit beta (Homo sapiens) (UniProt P63010); experiment: inhibitors of arrestin peptide binding to AP2, pilot screen, biochemical, validation set, GST-AP2 beads, flow cytometry (AID 504541;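 active = inhibition above 54%, about 3 SD of non-fluorescent compounds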;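 also: AP2 carries R879A mutation and is captured from E. coli lysate; bead-bound FITC arrestin peptide fluorescence measuring arrestin peptide binding to AP2; 0% = DMSO wells and 100% = excess unlabeled arrestin peptide control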); details: FITC arrestin peptide, at 10 µM, stronger effect = higher value
[12] = yeast V-ATPase proton transport modulators, S. cerevisiae, pHLuorin, HTS validation (AID 504600; in the data active = response above about 15%;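 also: plate controls were DMSO for no effect and reference compound for full effect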); details: S. cerevisiae pHLuorin cytosolic pH, at 10 µM, stronger effect = higher value
[13] = test system: anti-desmoglein-3 scFv antibody binding to human DSG3; experiment: inhibitors of anti-DSG3 scFv binding to DSG3, pilot screen, biochemical, validation compound set, bead-based, flow cytometry (AID 588368;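 active = binding below the plate cutoff, the plate median minus 3 SD, with a reading above zero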;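 also: signal is the median channel fluorescence of bead-bound GFP antibody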); details: Protein G beads, DSG3-Fc, scFv-GFP binding, at 10 µM, stronger effect = lower value
[14] = test system: Botulinum neurotoxin type F light chain protease (Clostridium botulinum); experiment: Botulinum neurotoxin type F light chain protease inhibition, multiplex microsphere flow cytometry, validation set (AID 588459); details: multiplex microsphere protease substrate cleavage assay, at 10 µM, stronger effect = higher value
[15] = target: Botulinum neurotoxin type A (Clostridium botulinum) (UniProt P0DPI0); experiment: BoNT/A light chain protease inhibitors, biochemical, multiplex microsphere flow cytometry, validation set (AID 588460); details: at 10 µM, stronger effect = higher value
[16] = target: Lethal factor (Bacillus anthracis) (UniProt P15917); experiment: Lethal factor protease inhibitors, Bacillus anthracis, multiplex microsphere cleavage assay, validation set (AID 588461); details: flow cytometry, at 10 µM, stronger effect = higher value
[17] = inhibitors of fungal efflux pumps CDR1, CDR2, MDR1, pilot screen, validation compound set, multiplex, phenotypic (AID 588506;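 active = efflux inhibition above 0.42, the validation set average plus 4 SD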;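 also: Nile Red retained in cells so higher fluorescence means more efflux inhibition; 0 = negative control wells and 1 = enniatin B 25 µM full block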); details: S. cerevisiae pump-expressing triplex, Nile Red efflux flow cytometry; at 10 µM; stronger effect = higher value
[18] = target: ATP-binding cassette sub-family B member 6 (Homo sapiens) (UniProt Q9NP58); experiment: ABCB6 transporter inhibitors, pilot screen, K562-ABCB6 cells, flow cytometry, validation set (AID 588550;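 active = inhibition above the screen-wide mean plus 3 SD, about 51%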;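 also: 0% = DMSO wells and 100% = benzethonium chloride 70 µM positive control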); details: K562-ABCB6 porphyrin accumulation, 1 h, at 10 µM, stronger effect = higher value
[19] = promoters of myeloid differentiation in arrested cells, primary screen, cell-based, GFP/MAC1 double positive, flow cytometry, validation set (AID 588685;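 active = differentiation response of at least 50%, scaled between solvent and reference control, from cells with both markers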;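 also: compound exposure lasts four days before antibody staining and flow analysis; 0% = DMSO wells and 100% = 5 µM fulvestrant positive control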); details: ER-HoxA9 marrow cells, stronger effect = higher value

Chain of Integrin beta-1 (Homo sapiens) + Integrin alpha-4 (Homo sapiens) (P05556 whole entry, looked up): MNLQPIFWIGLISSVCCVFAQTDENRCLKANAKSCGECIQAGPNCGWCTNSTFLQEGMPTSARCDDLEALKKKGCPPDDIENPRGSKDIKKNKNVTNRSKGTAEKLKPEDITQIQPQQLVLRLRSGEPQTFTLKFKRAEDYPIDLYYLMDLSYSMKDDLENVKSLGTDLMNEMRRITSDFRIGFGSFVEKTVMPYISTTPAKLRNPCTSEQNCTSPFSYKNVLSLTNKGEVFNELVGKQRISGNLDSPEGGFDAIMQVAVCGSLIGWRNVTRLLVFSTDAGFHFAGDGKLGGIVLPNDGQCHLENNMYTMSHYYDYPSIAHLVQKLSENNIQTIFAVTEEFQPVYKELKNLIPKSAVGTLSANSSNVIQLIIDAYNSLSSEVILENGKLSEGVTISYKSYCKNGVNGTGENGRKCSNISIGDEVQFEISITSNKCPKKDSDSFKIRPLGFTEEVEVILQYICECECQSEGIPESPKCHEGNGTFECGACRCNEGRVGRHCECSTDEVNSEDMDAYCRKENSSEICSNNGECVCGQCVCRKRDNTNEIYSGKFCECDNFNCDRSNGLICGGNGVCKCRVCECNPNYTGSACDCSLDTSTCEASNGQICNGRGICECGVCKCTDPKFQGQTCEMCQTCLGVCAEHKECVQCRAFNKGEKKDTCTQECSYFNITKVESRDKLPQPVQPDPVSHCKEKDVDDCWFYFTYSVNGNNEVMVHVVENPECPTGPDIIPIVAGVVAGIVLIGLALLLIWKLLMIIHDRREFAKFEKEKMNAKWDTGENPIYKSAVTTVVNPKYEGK
Chain of Integrin beta-1 (Homo sapiens) + Integrin alpha-4 (Homo sapiens) (P13612 whole entry, looked up): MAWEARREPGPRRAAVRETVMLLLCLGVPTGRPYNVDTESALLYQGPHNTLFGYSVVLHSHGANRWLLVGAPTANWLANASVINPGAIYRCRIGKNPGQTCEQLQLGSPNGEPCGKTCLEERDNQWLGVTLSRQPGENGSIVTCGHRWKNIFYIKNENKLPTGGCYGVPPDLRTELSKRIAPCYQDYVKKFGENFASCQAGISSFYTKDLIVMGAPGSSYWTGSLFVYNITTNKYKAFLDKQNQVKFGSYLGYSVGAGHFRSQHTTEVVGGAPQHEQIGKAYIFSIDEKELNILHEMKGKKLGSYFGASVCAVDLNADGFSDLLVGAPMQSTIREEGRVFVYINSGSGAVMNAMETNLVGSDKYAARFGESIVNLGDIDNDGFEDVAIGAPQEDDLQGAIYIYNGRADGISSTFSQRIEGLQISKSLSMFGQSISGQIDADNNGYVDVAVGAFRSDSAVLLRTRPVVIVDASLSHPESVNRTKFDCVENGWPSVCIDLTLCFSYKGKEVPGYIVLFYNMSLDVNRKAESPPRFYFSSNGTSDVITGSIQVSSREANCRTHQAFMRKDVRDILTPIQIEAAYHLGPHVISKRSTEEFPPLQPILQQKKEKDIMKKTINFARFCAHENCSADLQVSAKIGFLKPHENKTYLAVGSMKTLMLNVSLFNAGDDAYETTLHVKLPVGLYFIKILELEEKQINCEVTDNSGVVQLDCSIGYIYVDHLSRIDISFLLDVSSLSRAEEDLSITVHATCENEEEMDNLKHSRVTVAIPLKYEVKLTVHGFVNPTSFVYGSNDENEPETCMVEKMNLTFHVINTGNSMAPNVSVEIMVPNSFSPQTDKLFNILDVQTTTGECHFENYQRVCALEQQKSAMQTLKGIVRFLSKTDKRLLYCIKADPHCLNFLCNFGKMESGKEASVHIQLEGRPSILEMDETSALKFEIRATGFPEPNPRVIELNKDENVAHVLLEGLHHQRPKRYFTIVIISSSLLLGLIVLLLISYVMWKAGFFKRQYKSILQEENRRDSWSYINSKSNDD
Chain of Lethal factor (Bacillus anthracis) (P15917 whole entry, looked up): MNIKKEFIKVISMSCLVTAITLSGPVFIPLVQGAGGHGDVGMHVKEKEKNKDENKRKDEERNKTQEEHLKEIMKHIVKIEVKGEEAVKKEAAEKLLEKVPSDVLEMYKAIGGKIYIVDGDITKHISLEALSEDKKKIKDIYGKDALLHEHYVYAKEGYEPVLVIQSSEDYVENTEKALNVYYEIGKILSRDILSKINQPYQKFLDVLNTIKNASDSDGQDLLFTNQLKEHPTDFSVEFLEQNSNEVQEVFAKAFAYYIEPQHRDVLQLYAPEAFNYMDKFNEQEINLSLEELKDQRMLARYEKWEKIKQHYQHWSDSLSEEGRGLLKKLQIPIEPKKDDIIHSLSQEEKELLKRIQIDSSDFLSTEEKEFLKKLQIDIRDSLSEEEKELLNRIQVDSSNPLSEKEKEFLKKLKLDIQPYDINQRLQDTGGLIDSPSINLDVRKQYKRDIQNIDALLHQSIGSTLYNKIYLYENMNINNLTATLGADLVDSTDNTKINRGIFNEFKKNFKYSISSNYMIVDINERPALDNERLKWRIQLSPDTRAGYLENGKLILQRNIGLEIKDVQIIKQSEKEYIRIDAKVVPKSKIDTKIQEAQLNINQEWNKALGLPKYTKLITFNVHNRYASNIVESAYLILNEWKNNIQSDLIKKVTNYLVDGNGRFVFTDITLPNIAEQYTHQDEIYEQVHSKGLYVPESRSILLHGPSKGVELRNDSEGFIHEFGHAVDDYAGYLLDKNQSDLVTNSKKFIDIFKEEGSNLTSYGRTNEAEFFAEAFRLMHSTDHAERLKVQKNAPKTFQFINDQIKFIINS
Chain of Beta-2 adrenergic receptor (Homo sapiens) (P07550 whole entry, looked up): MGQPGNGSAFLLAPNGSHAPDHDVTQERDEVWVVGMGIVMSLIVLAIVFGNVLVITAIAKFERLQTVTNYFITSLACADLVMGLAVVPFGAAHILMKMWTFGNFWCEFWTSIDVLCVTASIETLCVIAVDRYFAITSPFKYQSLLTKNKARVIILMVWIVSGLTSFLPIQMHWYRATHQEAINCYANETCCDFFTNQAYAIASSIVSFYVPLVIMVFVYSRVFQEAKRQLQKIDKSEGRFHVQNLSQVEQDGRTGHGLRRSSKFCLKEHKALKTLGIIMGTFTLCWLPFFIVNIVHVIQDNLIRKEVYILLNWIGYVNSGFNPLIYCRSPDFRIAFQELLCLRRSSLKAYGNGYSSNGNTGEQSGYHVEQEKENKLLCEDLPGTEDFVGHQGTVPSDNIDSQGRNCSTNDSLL
Chain of Beta-adrenergic receptor kinase 1 (Homo sapiens) (P25098 whole entry, looked up): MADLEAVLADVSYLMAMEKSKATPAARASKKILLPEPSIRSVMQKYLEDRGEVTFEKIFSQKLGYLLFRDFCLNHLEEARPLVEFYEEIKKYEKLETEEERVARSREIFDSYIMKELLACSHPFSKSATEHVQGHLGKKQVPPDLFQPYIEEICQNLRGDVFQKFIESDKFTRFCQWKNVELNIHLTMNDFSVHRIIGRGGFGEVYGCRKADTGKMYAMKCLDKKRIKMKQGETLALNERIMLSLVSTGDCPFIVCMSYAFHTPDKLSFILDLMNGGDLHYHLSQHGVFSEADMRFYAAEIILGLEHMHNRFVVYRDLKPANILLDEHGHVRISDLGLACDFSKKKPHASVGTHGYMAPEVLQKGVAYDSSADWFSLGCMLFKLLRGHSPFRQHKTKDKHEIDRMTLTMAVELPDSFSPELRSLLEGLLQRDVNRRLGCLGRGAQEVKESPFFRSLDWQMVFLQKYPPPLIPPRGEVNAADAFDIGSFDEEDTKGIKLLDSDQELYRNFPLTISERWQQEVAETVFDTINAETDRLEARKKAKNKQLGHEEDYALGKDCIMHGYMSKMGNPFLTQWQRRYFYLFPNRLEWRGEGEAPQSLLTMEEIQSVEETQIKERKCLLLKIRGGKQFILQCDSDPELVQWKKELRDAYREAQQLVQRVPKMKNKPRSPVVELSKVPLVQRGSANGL
Chain of AP-2 complex subunit beta (Homo sapiens) (P63010 whole entry, looked up, one chain of several): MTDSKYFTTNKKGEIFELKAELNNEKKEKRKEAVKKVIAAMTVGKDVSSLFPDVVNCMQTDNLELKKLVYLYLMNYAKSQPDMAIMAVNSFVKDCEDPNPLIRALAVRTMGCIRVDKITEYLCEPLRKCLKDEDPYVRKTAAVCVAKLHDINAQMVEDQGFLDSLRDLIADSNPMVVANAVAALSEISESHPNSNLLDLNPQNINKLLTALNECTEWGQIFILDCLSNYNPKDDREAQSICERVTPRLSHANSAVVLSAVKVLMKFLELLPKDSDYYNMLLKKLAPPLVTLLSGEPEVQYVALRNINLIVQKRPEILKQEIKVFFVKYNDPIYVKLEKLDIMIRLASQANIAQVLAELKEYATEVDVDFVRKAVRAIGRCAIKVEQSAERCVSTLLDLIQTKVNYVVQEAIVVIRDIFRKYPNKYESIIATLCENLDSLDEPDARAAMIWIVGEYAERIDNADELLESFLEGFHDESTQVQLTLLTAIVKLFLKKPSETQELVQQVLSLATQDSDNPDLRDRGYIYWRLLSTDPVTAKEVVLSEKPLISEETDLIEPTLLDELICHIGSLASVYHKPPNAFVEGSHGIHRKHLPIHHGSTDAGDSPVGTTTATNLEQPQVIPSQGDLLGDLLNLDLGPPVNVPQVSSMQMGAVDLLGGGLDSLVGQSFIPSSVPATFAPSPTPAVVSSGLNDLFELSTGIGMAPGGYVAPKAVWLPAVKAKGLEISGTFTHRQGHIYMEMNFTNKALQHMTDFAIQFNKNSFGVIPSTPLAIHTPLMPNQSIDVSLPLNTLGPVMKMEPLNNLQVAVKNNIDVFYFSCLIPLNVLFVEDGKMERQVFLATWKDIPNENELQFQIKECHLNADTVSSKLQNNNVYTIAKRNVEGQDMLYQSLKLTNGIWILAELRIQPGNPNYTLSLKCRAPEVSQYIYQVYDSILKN

CCOC(=O)c1cc2c(cn1)[nH]c1ccccc12
inactive: percent of DMSO control GFP [1] 98.4% | GFP response vs DMSO [2] 103% | percent response of DMSO control [3] 103% | GFP response vs DMSO [4] 105% | GFP response, % of DMSO [5] 94.5% | vesicle binding response [6] 102% | inhibition [7] -7.79% | superoxide response (% of plate) [8] 96.2% | aptamer binding inhibition [9] 3% | response [10] -5.72% | inhibition [11] -6.1% | response [12] -1.17% | binding (% of control) [13] 98.5% | inhibition [14] 2.3% | inhibition [15] 0.5% | inhibition [16] -1.3% | efflux inhibition (fraction of control) [17] -0.39 | inhibition [18] -6% | differentiation response [19] -1.65%
59.3%: double positive events [6]

CN1C2CCC1CC(OC(=O)c1ccc(Cl)cc1)C2 (centres undefined)
62.2%: double positive events [6]
inactive: percent of DMSO control GFP [1] 99.9% | GFP response vs DMSO [2] 98.5% | percent response of DMSO control [3] 98.6% | GFP response vs DMSO [4] 119% | GFP response, % of DMSO [5] 108% | vesicle binding response [6] 228% | inhibition [7] 11.9% | superoxide response (% of plate) [8] 99.6% | aptamer binding inhibition [9] -1% | response [10] -2.49% | inhibition [11] -3.16% | response [12] 2.46% | binding (% of control) [13] 99.5% | inhibition [14] 0% | inhibition [15] -1.9% | inhibition [16] -2.9% | efflux inhibition (fraction of control) [17] -0.03 | inhibition [18] 4% | differentiation response [19] -13.6%

COc1ccc(OC)c([C@@H](O)[C@H](C)NC(C)(C)C)c1
inactive: percent of DMSO control GFP [1] 100% | GFP response vs DMSO [2] 102% | percent response of DMSO control [3] 94.5% | GFP response vs DMSO [4] 91.5% | GFP response, % of DMSO [5] 88.8% | vesicle binding response [6] 157% | inhibition [7] -6.45% | superoxide response (% of plate) [8] 102% | aptamer binding inhibition [9] 0% | response [10] 14.8% | inhibition [11] -6.97% | response [12] 0.56% | binding (% of control) [13] 106% | inhibition [14] -0.4% | inhibition [15] -1.1% | inhibition [16] 1.4% | efflux inhibition (fraction of control) [17] 0.28 | inhibition [18] 18% | differentiation response [19] -6.03%
62%: double positive events [6]

C[C@]12CCC(=O)C=C1CC[C@@H]1[C@@H]2CC[C@]2(C)C(=O)CC[C@@H]12
66.1%: double positive events [6]
inactive: percent of DMSO control GFP [1] 97.6% | GFP response vs DMSO [2] 95.1% | percent response of DMSO control [3] 80.3% | GFP response vs DMSO [4] 106% | GFP response, % of DMSO [5] 84.2% | vesicle binding response [6] 210% | inhibition [7] 1.62% | aptamer binding inhibition [9] 1% | response [10] -0.98% | inhibition [11] -7.92% | response [12] -1.25% | binding (% of control) [13] 99.8% | inhibition [14] -2.7% | inhibition [15] -2.1% | inhibition [16] -3.5% | efflux inhibition (fraction of control) [17] 0.05 | inhibition [18] 9% | differentiation response [19] 11%

Cc1ccsc1C(=O)C1CCCN(Cc2cc3ccccc3o2)C1 (centres undefined)
59.8%: double positive events [6]
inactive: percent of DMSO control GFP [1] 102% | GFP response vs DMSO [2] 98.3% | percent response of DMSO control [3] 114% | GFP response vs DMSO [4] 85.5% | GFP response, % of DMSO [5] 102% | vesicle binding response [6] 51.3% | inhibition [7] 8.88% | superoxide response (% of plate) [8] 97.5% | aptamer binding inhibition [9] 1% | response [10] -13% | inhibition [11] 5.6% | response [12] -0.26% | binding (% of control) [13] 96.9% | inhibition [14] 2.8% | inhibition [15] -0.7% | inhibition [16] -1% | efflux inhibition (fraction of control) [17] -0.2 | inhibition [18] -3% | differentiation response [19] -4.64%

C[N+]1(C)CCOC(O)(c2ccc(-c3ccc(C4(O)C[N+](C)(C)CCO4)cc3)cc2)C1 (centres undefined)
inactive: percent of DMSO control GFP [1] 94.6% | GFP response vs DMSO [2] 126% | percent response of DMSO control [3] 101% | GFP response vs DMSO [4] 76.5% | GFP response, % of DMSO [5] 88% | vesicle binding response [6] 192% | inhibition [7] 9.37% | superoxide response (% of plate) [8] 113% | aptamer binding inhibition [9] -3% | response [10] -10.1% | inhibition [11] 1.77% | response [12] 2.1% | binding (% of control) [13] 101% | inhibition [14] 1.7% | inhibition [15] 0.1% | inhibition [16] 0.5% | efflux inhibition (fraction of control) [17] 0.19 | inhibition [18] 15% | differentiation response [19] 2.46%
64.9%: double positive events [6]

OCc1cnc[nH]1
inactive: percent of DMSO control GFP [1] 103% | GFP response vs DMSO [2] 109% | percent response of DMSO control [3] 98.9% | GFP response vs DMSO [4] 101% | GFP response, % of DMSO [5] 99.4% | vesicle binding response [6] 4490% | inhibition [7] 11% | superoxide response (% of plate) [8] 104% | aptamer binding inhibition [9] 0% | response [10] -1.18% | inhibition [11] 3.29% | response [12] 1.03% | binding (% of control) [13] 97.4% | inhibition [14] 0.1% | inhibition [15] -0.3% | inhibition [16] 1.2% | efflux inhibition (fraction of control) [17] -0.01 | inhibition [18] -11% | differentiation response [19] -10.5%
62.2%: double positive events [6]

C[C@H]1CCCC(=O)CCC/C=C/c2cc(O)cc(O)c2C(=O)O1
57.4%: double positive events [6]
inactive: percent of DMSO control GFP [1] 102% | GFP response vs DMSO [2] 104% | percent response of DMSO control [3] 96% | GFP response vs DMSO [4] 96.5% | GFP response, % of DMSO [5] 98.3% | vesicle binding response [6] 138% | inhibition [7] -0.31% | superoxide response (% of plate) [8] 102% | aptamer binding inhibition [9] 3% | response [10] 2.24% | inhibition [11] -2.22% | response [12] 0.54% | binding (% of control) [13] 99% | inhibition [14] 5.6% | inhibition [15] 0.5% | inhibition [16] 0.4% | efflux inhibition (fraction of control) [17] -0.09 | inhibition [18] 3% | differentiation response [19] -5.68%
